Source: PubChem (National Center for Advancing Translational Sciences (NCATS))
Pf Dd2 inh: blocks in vitro growth of P. falciparum Dd2; P. falciparum Dd2 growth, SYBR Green, 72 h; Potency, µM (series often up to 28.9 µM), without a hit: at the top dose activity, negative = inhibition, actives largely listed as inhibitors; 120,000 tested, 4.3% active; active = well fitted inhibition curve with a large enough effect;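 note: plate controls were DMSO vehicle for no effect and reference drug for full effect; nearly all actives have a fitted effect of over 65% in size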
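Infected erythrocytes (Dd2, 0.3% parasitemia, 2.5% hematocrit final) are added to compound in RPMI-1640/Albumax II medium, grown 72 h at 37C in low oxygen, then lysed with saponin/Triton-X containing SYBR Green and read by fluorescence.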
The depositor's hits bear a star; [ ] = remark or other dose. The sample as a whole holds a higher share of hits than the screen did. Potency is the fitted concentration of half-maximal effect.

`CCN1c2cc(C(=O)N3CCN(c4ccccc4F)CC3)ccc2C(=O)N2CCCCC21` (stereo not given) gave Pf Dd2 inh inactive.
Screening Fc1ccc2nc(CO[C@H]3CN(CC4CC4)C[C@H]3F)[nH]c2c1 returned Pf Dd2 inh 11.2µM*.
CN(C1CCc2nn(C)c(=O)n2CC1)S(=O)(=O)c1ccc(Cl)s1 (stereo not given) was read as Pf Dd2 inh 14.6%.
CC1CCN(c2ccc(CNC(=O)c3ccc4c(c3)C(O)CCCCCN4C)cc2)CC1 (stereo not given) was read as Pf Dd2 inh -3.7%.
`COc1ncccc1-c1ncc2c(n1)OCCN(Cc1ccccc1)C2=O` gave Pf Dd2 inh -19.2%[44.1 µM].
Screening CCCCn1cc(S(=O)(=O)c2cc(C)ccc2C)c(=O)c2cc(F)c(N3CCC(C)CC3)cc21 returned Pf Dd2 inh 45.6%.
Screening Cc1noc(-c2cn(C3CCN(C(=O)c4ccc(C)c(F)c4)CC3)nn2)n1 returned Pf Dd2 inh inactive.
For CCOCc1nc(C2CCCN2S(=O)(=O)c2cccs2)no1 (stereo not given) the results were Pf Dd2 inh -0.5%.
Screening Cn1c(=O)c2c(-c3ccccc3Cl)n(-c3cc(Cl)ccc3O)cc2n(C)c1=O returned Pf Dd2 inh 7.94µM*.
Screening CN(Cc1cccn1C)Cc1cccn1C returned Pf Dd2 inh inactive.
Cc1cc(C(F)(F)F)nn1CC(=O)N1CCCC(CO)CCNC(=O)CC1 (stereo not given) was read as Pf Dd2 inh -5.7%.
Screening CC(C)C[C@@H]1N[C@H](C(=O)NC2CCCC2)Cc2c[nH]c3cccc1c23 returned Pf Dd2 inh 12.6µM*.
`Cc1ccc(NC(=O)Cn2ccn3nc(-c4ccc(F)cc4)c(CO)c3c2=O)cc1Cl` gave Pf Dd2 inh inactive.
COc1cc(CN2CCN(S(=O)(=O)c3ccccc3)CC2)cc(OC)c1O was read as Pf Dd2 inh -7.6%.
Screening CN(Cc1ccccc1)c1ccc(C(=O)N2CCC(CN3CCCC3=O)CC2)cn1 returned Pf Dd2 inh -11.2%.
CNC(=O)c1cc(-c2ccc(OC)nc2)cc2c1OCCN2Cc1cccnc1 was read as Pf Dd2 inh inactive.
For COc1ccccc1NC(=O)CN1C(=O)C2(SCC(=O)N2c2ccc(C)c(C)c2)c2ccccc21 (stereo not given) the results were Pf Dd2 inh 10µM*.
Screening CNC(=O)[C@@H]1CN(S(=O)(=O)c2ccc(C#N)cc2)C[C@H]1COC returned Pf Dd2 inh 21.5%.
O=C(CCC1N=C2c3ccccc3N=C(SCc3cccc(Cl)c3)N2C1=O)N1CCN(c2ccccc2)CC1 (stereo not given) was read as Pf Dd2 inh 11.2µM*.
Cc1ccccc1CCC1CCCN(C(=O)CCN2CCCC2=O)C1 (stereo not given) was read as Pf Dd2 inh 0.6%.
For COc1cccc(-c2cc(C(=O)Nc3cc(OC)c(OC)c(OC)c3)on2)c1 the results were Pf Dd2 inh -12.8%[0.594 µM].
`CCc1nc2c(c(-c3ccc(Cl)cc3)n1)CN(Cc1ccc(OC(F)(F)F)cc1)CC2` gave Pf Dd2 inh 8.91µM*.
Screening COc1ccc(OC)c(CCNC(=O)c2c(C)oc3ncn(C)c(=O)c23)c1 returned Pf Dd2 inh -19.1%.
COc1ccc(CNC(=O)c2ccc3c(c2)N(Cc2ccccc2)C(=O)c2ccccc2S3=O)cc1 (stereo not given) was read as Pf Dd2 inh 43.9%.
Screening Cc1c(F)cccc1NC(=O)N1CCC(OC2CCN(Cc3ccccc3)CC2)CC1 returned Pf Dd2 inh 4.47µM*.
For COc1ccccc1CNC(=O)Cc1csc2nc(-c3ccccc3)cn12 the results were Pf Dd2 inh -20.4%.
For C[C@@H](NC(=O)N1CCOC[C@H]1c1ncc(-c2ccc(F)cc2)[nH]1)c1ccccc1 the results were Pf Dd2 inh inactive.
For COc1ccccc1CC(=O)N1CCC(c2n[nH]c(=O)n2Cc2ccc(F)cc2)CC1 the results were Pf Dd2 inh -16.3%.
Screening Cc1ccc(-n2c(C3CCN(C(=O)c4ccco4)CC3)n[nH]c2=O)cc1 returned Pf Dd2 inh -24.2%.
Screening CCn1ccc(C(=O)N2C[C@@H](Oc3cccnc3)C[C@H]2C(=O)N2CCOCC2)n1 returned Pf Dd2 inh 21.5%.
`CN1CC(=O)N(c2ccccc2F)Cc2c(NCCc3ccc(Cl)cc3)ncnc21` gave Pf Dd2 inh inactive.
Screening O=C(Cc1ccccc1F)N1CCC(Oc2ncccc2C(=O)N2CCCCC2)C1 (stereo not given) returned Pf Dd2 inh -12.2%.
Screening CC(=O)N1CCc2c(nc(-c3ccccn3)nc2N(C)CCCN(C)C)C1 returned Pf Dd2 inh -1.6%.
Cn1cnc(CN2CCNc3cc(Nc4ccccc4)ncc3C2)c1 was read as Pf Dd2 inh inactive.
`CN1CCN(c2nc3c(c(=O)[nH]2)CCN(Cc2ccccc2C#N)CC3)CC1` gave Pf Dd2 inh inactive[5.79 µM].
COc1ccc(-c2nn3c(=O)cc(CN4CCN(C(=O)COc5ccc(F)cc5)CC4)nc3s2)cc1 was read as Pf Dd2 inh -6.8%.
Screening COCCN1C(=O)C(CC(=O)NCCc2ccccc2)=C2CCCCC21 (stereo not given) returned Pf Dd2 inh -8.5%.
Screening COc1cc2c(cc1OC)C(COc1ccc3c(C)cc(=O)oc3c1)N(C(=O)c1cccc(C)c1)CC2 (stereo not given) returned Pf Dd2 inh 5.01µM*.
For C=CCNC(=O)N1CCOC(CN(CC(C)C)C(=O)c2ccccc2)C1 (stereo not given) the results were Pf Dd2 inh inactive.
`O=C1CN(C(=O)c2ccc(S(=O)(=O)N3CCCC3)cc2)C(c2ccccc2)c2cc(F)ccc2N1` (stereo not given) gave Pf Dd2 inh -2.8%.
For COc1ccc(CN2C[C@H]3CN(Cc4cccc(OC(F)(F)F)c4)CCN3C2=O)cc1 the results were Pf Dd2 inh inactive.
Cc1cc(C)cc(-n2c(SCC(=O)Nc3nnc(C)s3)nc3c([nH]c4ccccc43)c2=O)c1 was read as Pf Dd2 inh 7.5%.
Screening COc1ccc(CC(=O)Nc2ccc3ncnc(N4CCCC4)c3c2)c(Cl)c1 returned Pf Dd2 inh -6.6%.
Screening COc1ccc(OC)c(NC(=O)CN2C(=O)c3ccccc3Sc3ccc(C(=O)N4CCCC4)cc32)c1 returned Pf Dd2 inh 10µM*.
Screening Cc1ccc(NC(=O)C2Cn3cccc3C(=O)N2)cc1F (stereo not given) returned Pf Dd2 inh 21.3%.
`Cc1nn2c(c1-c1ccnn1C(C)C)N(C(=O)c1ccc(F)cc1)CCC2` gave Pf Dd2 inh 7.5%[44.1 µM].
CCOc1ccccc1N1CCN(C(=O)[C@H]2CCC[C@H]2NC(=O)c2cnc(C)cn2)CC1 was read as Pf Dd2 inh -9.0%.
Screening CNC(=O)c1ccc(CNc2nc(CCN)nc3sc(C)c(C)c23)o1 returned Pf Dd2 inh 10µM*.
For COc1ccccc1-c1cc(C(=O)N2CCOCC2)c2cnn(C)c2n1 the results were Pf Dd2 inh -3.1%.
COc1ccc(CC(=O)Nc2sc3c(c2C(=O)Nc2c(C)cccc2C)CCCCC3)cc1 was read as Pf Dd2 inh 9.4%.
`COCCNC(=O)CCC[C@@H]1[C@H]2CCCN3CCC[C@@H](CN1C)[C@@H]23` gave Pf Dd2 inh 4.6%.
`COCC(=O)Nc1ccc(-c2noc([C@@H]3CCCN3Cc3cc4ccccc4o3)n2)cn1` gave Pf Dd2 inh -16.3%[44.1 µM].
Screening CC(=O)c1ccc(NC(=O)c2ccc3c(c2)N(Cc2cccc(Cl)c2)C(=O)c2ccccc2S3=O)cc1 (stereo not given) returned Pf Dd2 inh 11.2µM*.
Screening Cc1ccc(CC(=O)N(Cc2nc(-c3ccc(C)cc3)no2)C(C)C)cc1 returned Pf Dd2 inh -22.5%.
